We go through two compounds from PubChem BioAssay (NCATS).

Assay [1] deals with Lysosomal acid glucosylceramidase (Homo sapiens) (UniProt P04062). The assay is described as follows: Glucocerebrosidase-p2 (AID 348; in the data active = potency below about 10 µM; also: potency is read from the fitted curve at half-maximal effect). The conditions noted are these: purified GBA, blue fluorogenic substrate, 40 min. The method, boiled down:
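Normal human glucocerebrosidase (0.2 nM) with blue fluorogenic substrate (80 uM final) in citrate/phosphate pH 5.9 with 10mM sodium taurocholate, 0.01% tween-20; 40 min RT, NaOH/glycine stop; fluorescence Ex 365/Em 440; AC50 from a titration from 0.6 nM upwards.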

Assay [2] is described as follows: AP1 Signaling Pathway (AID 357).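 Also: ME-180 reporter cells stimulated with EGF at its EC50 level; % is scaled to controls: 0 for no effect and ±100 for the full control effect.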 The conditions noted are these: ME-180 AP-1-bla reporter, EGF-induced, beta-lactamase ratio, 5 h; at 7.69 µM (top of the series) unless noted. Summed up: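 Beta-lactamase reporter under AP-1 response element, ME-180 background. Stimulus: EC50 EGF. Compound exposure 5 h, 37 °C. Detection: CCF4, 2.5 h RT, 460/530 nm. Values: AC50 from titration.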

The nature of assay [3]: NFAT Signaling Pathway (AID 444).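 Also: carbachol stimulus at about its EC50 of 1 µM final; % is scaled to controls: 0 for no effect and ±100 for the full control effect.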 Particulars: Jurkat NFAT-bla M1, carbachol, beta-lactamase ratio, 5 h; at 7.69 µM (top of the series) unless noted. Summed up: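 Jurkat cells carrying an NFAT-driven β-lactamase reporter and co-transfected muscarinic M1 receptor were treated with compound plus carbachol (1 uM final, an EC50 level) for 5 h at 37 °C. CCF4 loading followed for 1 h at RT; 460/530 nm ratio gave %activity.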

The nature of assay [4]: Stat Signaling Pathway (AID 446).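 Also: ME-180 cervical cancer cells given 40 pM IL-6 alongside compound; SIE-controlled beta-lactamase reporter measured as 460/530 nm FRET emission ratio; % is scaled to controls: 0 for no effect and ±100 for the full control effect.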 Particulars: ME-180 (cervical carcinoma) SIE beta-lactamase reporter, IL-6 stimulated, 5 h; at 7.69 µM (top of the series) unless noted. Summed up:
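Normalization used AC90 stimulation (300 pM IL-6) and AC90 inhibition (125 nM pan-JAK inhibitor at 40 pM IL-6). The underlying signal is SIE-driven beta-lactamase in ME-180 cells after 5 h IL-6 exposure with compound.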

Assay [5] deals with Glucocorticoid receptor (Homo sapiens) (UniProt P04150). Put plainly: GR-EFC Redistribution (AID 451; calls by dose curve; also: potency is read from the fitted curve at half-maximal effect). The conditions noted are these: CHO-K1 GR-EFC translocation, beta-gal luminescence, 2 h. Summed up: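 CHO-K1 cells stably expressing nuclear-localized β-gal enzyme acceptor and GR fused C-terminally to the enzyme donor fragment; ligand-driven nuclear translocation restores β-gal by complementation. Compounds titrated up to 46 uM final, 2 h at 37 °C; luminescence read.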
Glucocorticoid receptor (Homo sapiens), sequence (P04150 whole entry, looked up, the tested form may be a part): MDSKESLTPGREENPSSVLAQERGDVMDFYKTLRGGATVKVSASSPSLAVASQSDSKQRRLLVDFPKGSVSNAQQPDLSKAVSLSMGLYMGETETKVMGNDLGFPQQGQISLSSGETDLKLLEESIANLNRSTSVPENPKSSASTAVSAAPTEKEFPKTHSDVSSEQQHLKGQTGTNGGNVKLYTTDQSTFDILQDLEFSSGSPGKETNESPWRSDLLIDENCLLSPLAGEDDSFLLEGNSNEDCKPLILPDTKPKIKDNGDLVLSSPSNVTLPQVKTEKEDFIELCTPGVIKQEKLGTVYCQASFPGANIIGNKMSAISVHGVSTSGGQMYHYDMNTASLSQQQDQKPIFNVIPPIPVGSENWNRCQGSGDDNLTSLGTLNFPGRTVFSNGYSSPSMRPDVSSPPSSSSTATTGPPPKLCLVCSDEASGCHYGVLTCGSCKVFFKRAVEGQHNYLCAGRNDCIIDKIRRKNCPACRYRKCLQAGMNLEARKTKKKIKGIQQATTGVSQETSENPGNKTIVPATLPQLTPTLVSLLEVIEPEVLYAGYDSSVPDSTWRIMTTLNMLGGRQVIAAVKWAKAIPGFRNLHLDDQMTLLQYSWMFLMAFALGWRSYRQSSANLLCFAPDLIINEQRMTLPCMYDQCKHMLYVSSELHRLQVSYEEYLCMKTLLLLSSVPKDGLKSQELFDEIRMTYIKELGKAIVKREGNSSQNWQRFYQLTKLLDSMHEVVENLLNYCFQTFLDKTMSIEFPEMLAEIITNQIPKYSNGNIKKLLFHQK

Assay [6] deals with Mitogen-activated protein kinase 10 (Mus musculus) (UniProt Q61831). The assay is described as follows: JNK3 AlphaScreen Assay (AID 530).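 Also: kinase came from lysate of stimulated human HepG2 cells; signal reports phosphorylation of biotinylated GST-cJun 1-79 at Ser73 with 10 µM ATP; % is scaled to controls: 0 for no effect and ±100 for the full control effect.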 The method, boiled down: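 Phosphorylation of biotinylated GST-cJun(1-79) at Ser73 is measured by AlphaScreen proximity luminescence. Enzyme is JNK3 in HepG2 lysates activated with interleukin-1beta and tumor necrosis factor alpha; ATP is 10 uM final.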
A general note: In Alpha technology, singlet oxygen from a donor bead excites a nearby acceptor bead.

Assay [7] has as its target 3',5'-cyclic-AMP phosphodiesterase 4B (Homo sapiens) (UniProt Q07343). Put plainly: qHTS Assay for Inhibitors of PDE-IV (AID 607; active = well fitted activation curve with a large enough effect in the main read-out, with a control signal flat, not every such curve was filed as active; also: % of control where 0% means no effect). The method, boiled down:
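HEK293 ACTOne cells with CNG channel (1000/well), endogenous PDE4; membrane potential dye, compounds up to 22.9 uM final. Fluorescence Ex 535/Em 590; RO 20-1724 (100 uM final) as reference.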
(In general: In qHTS, concentration-response curves come from the screen itself.)

Assay [8] is described as follows: Primary qHTS for small molecule stabilizers of the endoplasmic reticulum resident proteome: Secreted ER Calcium Modulated Protein (SERCaMP) assay (AID 1508630; active = well fitted curve in the direction sought with a large enough effect; an effect the other way counts as inactive or inconclusive; also: % is scaled to controls: 0 for no effect and ±100 for the full control effect). Summed up: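 The SH-SY5Y reporter protocol was run at 3 concentrations up to 38.3 uM (primary) or 11 concentrations (follow-up): 16 h compound, 100 nM thapsigargin for 4 h, then extracellular luciferase luminescence.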

The target of assay [9] is Glucocorticoid receptor (Homo sapiens) (UniProt P04150). Put plainly: GR-GFP Redistribution (AID 450;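 active = compounds whose dose series gives a full or clear partial fitted curve of increased nuclear translocation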; also: potency is read from the fitted curve at half-maximal effect). Particulars: U2OS GR-GFP nuclear translocation, laser cytometry, 2 h.
A short description of assay [10]: qHTS Assay for Lipid Storage Modulators (AID 1519; calls by dose curve). The conditions noted are these: Drosophila S3 cells, BODIPY lipid droplet/cell ratio, laser cytometry, cells loaded with oleic acid. Summed up:
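Cells seeded at 5,000 per well were treated with compounds over a concentration series and loaded with oleic acid (400 uM, as added). Lipid droplet fluorescence (488 nm excitation, 500-530 nm channel) was read by laser-scanning cytometry and normalized to 20 uM Triacsin C.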

Assay [11] concerns the target Dual specificity protein kinase CLK4 (Homo sapiens) (UniProt Q9HAZ1). The assay is described as follows: qHTS Assay for Inhibitors of CDC-like Kinase 4 (Kinase-Glo Assay) (AID 1770; active = well fitted curve in the direction sought with a large enough effect; an effect the other way counts as inactive or inconclusive; also: % is scaled to controls: 0 for no effect and ±100 for the full control effect; nearly all actives have a fitted effect of over 65% in size). The method, boiled down:
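Luminescent ATP-depletion read-out (Kinase-Glo) after 4.5 h room-temperature reaction of Clk4 (25 nM final) with RS peptide (100 uM) and ATP (1 uM), pH 7.5 Tris buffer with MgCl2 and DTT.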

Assay [12] has the same target. The assay is described as follows: qHTS Assay for Inhibitors of CDC-like Kinase 4 (ADP-Glo Assay) (AID 1771; active = well fitted curve in the direction sought with a large enough effect; an effect the other way counts as inactive or inconclusive; also: % is scaled to controls: 0 for no effect and ±100 for the full control effect; nearly all actives have a fitted effect of over 70% in size). Summed up:
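ADP production was read by ADP-Glo luminescence after residual ATP depletion, following 1 h room-temperature reaction of 25 nM Clk4, 1 uM ATP and 100 uM RS peptide with MgCl2, EGTA, DTT and Triton X-100.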

Assay [13] shares this target. The assay is described as follows: qHTS Assay for Inhibitors of CDC-like Kinase 4 (ADP-FP Assay) (AID 1795; active = well fitted curve in the direction sought with a large enough effect; an effect the other way counts as inactive or inconclusive;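 also: recombinant human CLK4 phosphorylating RS repeat peptide at 1 µM ATP; % is scaled to controls: 0 for no effect and ±100 for the full control effect; nearly all actives have a fitted effect of over 60% in size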). The method, boiled down: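 Kinase activity was measured as ADP production using Transcreener orange tracer (4 nM) and ADP antibody (1 ug/mL) fluorescence polarization, with ADP calculated from a calibration curve. The 1 h reaction contained 6.25 nM Clk4, 1 uM ATP and 100 uM RS peptide at pH 7.5 with Mg2+.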

The target in assay [14] is Ubiquitin carboxyl-terminal hydrolase 1 (Homo sapiens) (UniProt O94782). Put plainly: Inhibitors of USP1/UAF1: Pilot qHTS (AID 504865; active = well fitted curve in the direction sought with a large enough effect; an effect the other way counts as inactive or inconclusive;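 also: rhodamine fluorescence freed from ubiquitin-rhodamine substrate followed over time; top concentration of the series differs between compounds; % is scaled to controls: 0 for no effect and ±100 for the full control effect; nearly all actives have a fitted effect of over 35% in size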). The method, boiled down: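 Deubiquitinase activity followed as kinetic rhodamine fluorescence release from 150 nM Ub-Rho. 1 nM USP1/UAF1 with compound, after 15 min room-temperature preincubation, in HEPES pH 7.8 buffer containing TCEP, EDTA, BSA and Tween-20.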
Ubiquitin carboxyl-terminal hydrolase 1 (Homo sapiens), sequence (O94782 whole entry, looked up): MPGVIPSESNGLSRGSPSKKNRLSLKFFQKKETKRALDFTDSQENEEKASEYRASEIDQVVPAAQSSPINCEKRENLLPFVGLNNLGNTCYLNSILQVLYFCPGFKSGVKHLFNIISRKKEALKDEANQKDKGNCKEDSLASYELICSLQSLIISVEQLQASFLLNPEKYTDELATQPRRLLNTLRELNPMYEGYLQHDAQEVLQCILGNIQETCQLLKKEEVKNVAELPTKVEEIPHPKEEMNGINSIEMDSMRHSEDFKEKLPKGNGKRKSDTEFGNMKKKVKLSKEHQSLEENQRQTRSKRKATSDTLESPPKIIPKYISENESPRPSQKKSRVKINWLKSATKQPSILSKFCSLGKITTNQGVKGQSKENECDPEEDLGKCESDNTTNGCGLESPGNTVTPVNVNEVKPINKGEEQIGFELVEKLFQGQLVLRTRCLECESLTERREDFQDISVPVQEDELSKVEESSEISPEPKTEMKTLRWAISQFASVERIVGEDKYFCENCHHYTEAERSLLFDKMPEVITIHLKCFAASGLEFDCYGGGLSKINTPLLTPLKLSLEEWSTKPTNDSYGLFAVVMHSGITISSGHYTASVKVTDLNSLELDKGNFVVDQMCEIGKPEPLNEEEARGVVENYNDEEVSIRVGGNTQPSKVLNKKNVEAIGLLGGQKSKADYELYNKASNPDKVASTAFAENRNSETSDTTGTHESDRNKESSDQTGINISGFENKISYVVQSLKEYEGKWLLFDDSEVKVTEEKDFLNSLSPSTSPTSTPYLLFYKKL

Results filed as inconclusive are left out. Calls of active or inactive are those of the source. Unless noted, calls follow the shape of the dose curve; as a rule, active = well fitted curve in either direction with a large enough effect (not every such curve was filed as active); inconclusive = small, poorly fitted or top-dose-only effect, or another doubt; inactive = flat fitted curve, though single readings scatter.

Dual specificity protein kinase CLK4 (Homo sapiens), sequence (Q9HAZ1 whole entry, looked up): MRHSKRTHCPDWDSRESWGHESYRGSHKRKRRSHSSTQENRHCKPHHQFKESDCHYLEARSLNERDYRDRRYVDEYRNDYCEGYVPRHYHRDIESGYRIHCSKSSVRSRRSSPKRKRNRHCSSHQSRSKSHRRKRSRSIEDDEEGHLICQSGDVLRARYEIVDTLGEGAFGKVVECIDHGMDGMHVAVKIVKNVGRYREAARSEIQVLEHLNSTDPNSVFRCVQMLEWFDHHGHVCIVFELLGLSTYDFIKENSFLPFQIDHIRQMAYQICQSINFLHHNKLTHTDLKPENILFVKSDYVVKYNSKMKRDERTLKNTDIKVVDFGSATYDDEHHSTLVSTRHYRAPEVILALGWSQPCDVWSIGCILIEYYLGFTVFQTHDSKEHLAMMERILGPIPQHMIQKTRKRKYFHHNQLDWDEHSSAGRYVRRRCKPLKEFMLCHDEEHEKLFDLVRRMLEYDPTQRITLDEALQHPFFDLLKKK
Lysosomal acid glucosylceramidase (Homo sapiens), sequence (P04062 whole entry, looked up): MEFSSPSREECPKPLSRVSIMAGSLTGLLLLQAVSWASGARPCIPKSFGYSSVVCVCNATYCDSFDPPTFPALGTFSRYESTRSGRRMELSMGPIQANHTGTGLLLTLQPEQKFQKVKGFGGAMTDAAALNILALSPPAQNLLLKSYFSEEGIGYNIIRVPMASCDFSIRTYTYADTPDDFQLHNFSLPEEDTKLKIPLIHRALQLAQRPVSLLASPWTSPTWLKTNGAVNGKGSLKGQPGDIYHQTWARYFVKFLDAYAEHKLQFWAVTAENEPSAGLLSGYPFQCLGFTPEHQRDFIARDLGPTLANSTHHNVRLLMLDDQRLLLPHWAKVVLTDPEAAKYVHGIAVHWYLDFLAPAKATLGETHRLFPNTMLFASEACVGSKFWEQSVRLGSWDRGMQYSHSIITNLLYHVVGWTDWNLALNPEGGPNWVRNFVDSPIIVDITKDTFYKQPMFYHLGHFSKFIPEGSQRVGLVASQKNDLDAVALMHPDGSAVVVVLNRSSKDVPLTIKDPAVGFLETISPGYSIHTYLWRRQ
3',5'-cyclic-AMP phosphodiesterase 4B (Homo sapiens), sequence (Q07343 whole entry, looked up): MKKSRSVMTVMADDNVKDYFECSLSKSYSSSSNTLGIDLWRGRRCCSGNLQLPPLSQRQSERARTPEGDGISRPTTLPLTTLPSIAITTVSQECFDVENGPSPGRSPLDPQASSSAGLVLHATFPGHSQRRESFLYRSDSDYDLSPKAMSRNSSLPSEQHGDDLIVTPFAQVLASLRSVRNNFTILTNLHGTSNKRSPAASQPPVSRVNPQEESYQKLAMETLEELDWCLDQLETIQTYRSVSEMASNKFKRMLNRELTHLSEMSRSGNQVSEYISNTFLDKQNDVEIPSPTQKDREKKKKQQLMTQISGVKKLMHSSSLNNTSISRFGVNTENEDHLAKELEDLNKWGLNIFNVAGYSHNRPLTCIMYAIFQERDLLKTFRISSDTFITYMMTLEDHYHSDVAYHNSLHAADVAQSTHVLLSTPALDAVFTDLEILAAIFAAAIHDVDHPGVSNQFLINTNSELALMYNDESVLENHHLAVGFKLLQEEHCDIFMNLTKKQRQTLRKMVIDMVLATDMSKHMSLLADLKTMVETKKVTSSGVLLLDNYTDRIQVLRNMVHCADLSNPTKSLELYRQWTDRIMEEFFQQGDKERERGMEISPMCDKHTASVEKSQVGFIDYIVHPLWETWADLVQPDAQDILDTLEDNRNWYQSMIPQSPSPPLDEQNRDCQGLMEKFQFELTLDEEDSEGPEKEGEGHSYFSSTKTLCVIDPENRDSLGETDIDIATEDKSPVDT

As for `O=C(c1ccco1)N1CCC2(CC1)CCN(c1ncccn1)CC2`, the Potency in assay [1] was > 11.4 µM (inactive); in [5] it was > 46 µM (inactive). In addition, the activity change, negative = inhibition in assay [2] is -7.74% (inactive); in assay [3], -8.3% (inactive). Further, the activity, negative = inhibition in [4] is -7.06% (inactive). Further, in assay [6], the compound was classed as inactive. The Potency entry in [7] and in [8] was “inactive” throughout.
As to `COCCn1c(=O)c(-c2ccc(Cl)cc2)nc2cnc(OCc3ccccc3)nc21`, the figures for the Potency in assay [1], in assay [9] and in [5] were > 11.4 µM (inactive), > 9.22 µM (inactive) and > 46 µM (inactive), respectively. The activity change, negative = inhibition in [2] was -14.1% (inactive); in assay [3], 1.06% (inactive); in [10] (at 57.5 µM (top of the series)), -8.74% (inactive). For the same compound, the activity, negative = inhibition in assay [4] is -2.08% (inactive). In addition, in assay [6], the call was inactive. The max response was -2.09% in assay [10] (measured here: cell count channel max response) and -15.5% in [10] (measured here: lipid channel max response). For the same compound, the Potency result in assay [11], in assay [12], in assay [13] and in assay [14] was “inactive” each time.
